Experimental data: PubChem BioAssay (Tox21)
Inconclusive results are not listed. A number with no mark means an inactive call. Calls come from the whole dose curve; as a rule, active = well fitted cell-killing curve with a large enough effect in the repeat runs; inconclusive = weak or mixed curves, or effect the other way; inactive = no such curve, though single readings can be large or run the other way.

Experiment: qHTS assay to identify small molecule antagonists of the peroxisome proliferator-activated receptor gamma (PPARg) signaling pathway - cell viability counter screen (AID 743194); note: nearly all actives have a fitted effect of over 55% in size
Conditions: PPARg-bla HEK293H viability, CellTiter-Glo luminescence, 17 h, co-treated with 50 nM rosiglitazone; series mostly up to 62.6 µM; activity change, negative = cytotoxicity: at the top concentration
From the text: U.S. Tox21 Program National Center for Advancing Translational Sciences [NCATS] NIH Chemical Genomics Center [NCGC] U.S. Environmental Protection Agency [EPA] National Institutes of Environmental Health Sciences [NIEHS] National Toxicology Program [NTP] U.S. Food and Drug Administration [FDA] Tox21 Assay Overview: The peroxisome proliferator-activated receptors (PPARs) are lipid-activated transcription factors of the nuclear receptor superfamily with three distinct subtypes namely PPAR alpha, PPAR delta (also called PPAR beta) and PPAR gamma (PPARg). All these subtypes heterodimerize with Retinoid X receptor (RXR) and these heterodimers regulate transcription of various genes. PPAR-gamma receptor (glitazone receptor) is involved in the regulation of glucose and lipid metabolism. To identify the compounds that activate PPAR-gamma signaling, GeneBLAzer PPAR gamma UAS-bla HEK293H cell line (Invitrogen, Carlsbad, CA, USA) containing a beta-lactamase reporter gene under the control of an Upstream Activator Sequence (UAS) was used to screen the Tox21 compound library. The cytotoxicity of the Tox21 compound library against the PPARg-bla cell line was tested in parallel by measuring the cell viability using CellTiter-Glo assay in the same wells.
Tox21 Assay Protocol Summary: PPARg-bla cells were dispensed at 3000 cells/5uL/well in 1536-well black wall/clear bottom plates using a Multidrop Combi (Thermo Fisher Scientific, Waltham, MA) dispenser. After the assay plates were incubated at 37 C and 5% CO2 for 5 h, 23 nL of compounds dissolved in DMSO, positive controls or DMSO only was transferred to the assay plate by a Pintool station (Kalypsys, San Diego, CA), followed by addition of 1ul Rosiglitazone (50 nM, final concentration in the wells). The assay plates were incubated at 37 C for 17 h, and then 1 uL of LiveBLAzerTM B/G FRET substrate was added using a Bioraptr Flying Reagent Dispenser (FRD) workstation (Beckman Coulter, Indianapolis, IN, USA). The assay plates were incubated at room temperature for 1 h and fluorescence intensity was measured by an Envision plate reader (PerkinElmer, Shelton, CT). For cell viability readout that measures cytotoxicity, 4 ul/well of CellTiter-Glo reagent was added into the assay plates using a Flying Reagent Dispenser. After 30 min incubation at room temperature, the luminescence intensity in the plates was measured using a ViewLux plate reader (PerkinElmer).
% is set by controls: 0 for no effect and ±100 for the full control effect.

Compound	activity change, negative = cytotoxicity
CCCOCC(C)OCC(C)O (stereo not given)	12.1% [at 81.1 µM]
COC(=O)CCCCCCCCC(=O)OC	-13.7% [at 81.1 µM]
CSc1ccc(C=O)cc1	-7.05%
COC(=O)CCCC(=O)O	6.69%
FC(F)(F)C(F)(F)C(F)(F)C(F)(F)C(F)(F)C(F)(F)C(F)(F)C(F)(F)C(F)(F)C(F)(F)F	1.8% [at 5.95 µM]
CCCCCCCCCCCCI	19.8% [at 81.1 µM]
NC(=O)c1ncn([C@@H]2O[C@H](CO)[C@@H](O)[C@H]2O)c1O	1.53%
CC(C)c1ccc2oc3nc(N)c(C(=O)O)cc3c(=O)c2c1	-4.76%
NC(=S)Nc1cccc2ccccc12	9.83% [at 5.95 µM]
C1=C\CC/C=C\CC/C=C\CC/1	-1.37%
NS(=O)(=O)c1cc(C2(O)NC(=O)c3ccccc32)ccc1Cl (stereo not given)	7.5%
C/C=C1\C(=O)C[C@H]2[C@@H]3CCC4=CC(=O)CC[C@]4(C)[C@H]3CC[C@]12C	-11.3%
CC1=CC(=O)CCC1	-0.182%
CC(C)CCCCCCN	10.6%
NC(=O)Nc1nc2ccccc2[nH]1	-0.722%
C=C(C)[C@H]1CC=C(C)CC1	-0.0892%
Nc1nc(F)nc2c1ncn2[C@@H]1O[C@H](CO)[C@@H](O)[C@@H]1O	0.432%
CN(C)CCOC(c1ccc(Cl)cc1)c1ccccn1 (stereo not given)	-1.33%
N#CCc1ccccc1[N+](=O)[O-]	-8.75%
CC1(C)SC(C)(C)SC(C)(C)S1	5.48%

Compound	activity change, negative = cytotoxicity
O=C(O)/C=C/c1ccc(Cn2ccnc2)cc1	15.9%
CNC(=O)c1c(I)c(NC(=O)CCCCC(=O)Nc2c(I)c(C(=O)O)c(I)c(C(=O)NC)c2I)c(I)c(C(=O)O)c1I	0.325%
COc1cc(O)cc(O)c1	18.8%
CC(C=O)Cc1ccc(C(C)C)cc1 (stereo not given)	-12.5%
O=c1[nH]c2ccccc2c(=O)n1CCCl	12.6%
CCN1CCCC1CNC(=O)c1cc(S(N)(=O)=O)ccc1OC (stereo not given)	9.77%
COc1cc(CCC(C)=O)ccc1O	-0.0238%
CCCCCCCCCCCCCCCCCC(=O)OCCCCCCCCCCCCCC(C)C	13.2%
O=C1C(CCS(=O)c2ccccc2)C(=O)N(c2ccccc2)N1c1ccccc1 (stereo not given)	-9.64%
CCCCCCCCCCCCCCC	3.59%
Cc1ccc(N)cc1[N+](=O)[O-]	19.8% [at 81.1 µM]
CN(C)CCn1nnnc1SCC1=C(C(=O)O)N2C(=O)[C@@H](NC(=O)Cc3csc(N)n3)[C@H]2SC1	5.53%
O=C(O)c1cccc(C(=O)O)n1	-1.51%
OCc1ccccn1	-1%
CC(C)=CC(=O)O	5.9%
CCCCCC[C@@H](CCC)C(=O)O	11.8%
Cc1cc(C)c(NC(=O)CN(CC(=O)O)CC(=O)O)c(C)c1Br	3.45%
O=C(O)c1ccccc1-c1ccc(C(F)(F)F)cc1	-14.7%
CCCCCCC(=O)OCC	26.5%
O=C(CCOCCOCCOCCOCCC(=O)Nc1c(I)cc(I)c(C(=O)O)c1I)Nc1c(I)cc(I)c(C(=O)O)c1I	-5.89%
